JMJD2E inh-1: inhibitors of human JMJD2E histone demethylase | Potency, µM (highest dose often 57.1 µM), actives largely listed as inhibitors | B2RXH2 | AID 2147 | 230,000 compounds, 1.6% hits | JMJD2E catalytic domain, FDH-coupled NADH fluorescence; active means well fitted inhibition curve with a large enough effect, not every such curve was filed as active; inconclusive means small, poorly fitted or top-dose-only effect, or another doubt; inactive means no such curve, though single readings can be large or run the other way; further: nearly all actives have a fitted effect of over 50% in size
PI5P4K alpha inh: inhibitors of human PI5P4K alpha; 330,000 compounds, 1.2% hits; P48426; PI5P4Kalpha enzyme, ADP-Glo luminescence, 60 min; hits give low values; max response, %; active means max response of -50% or lower; inconclusive means between -30% and -50%; inactive means -30% or higher; further: value at the top dose of about 77 µM
Target sequence (P48426 whole entry, looked up): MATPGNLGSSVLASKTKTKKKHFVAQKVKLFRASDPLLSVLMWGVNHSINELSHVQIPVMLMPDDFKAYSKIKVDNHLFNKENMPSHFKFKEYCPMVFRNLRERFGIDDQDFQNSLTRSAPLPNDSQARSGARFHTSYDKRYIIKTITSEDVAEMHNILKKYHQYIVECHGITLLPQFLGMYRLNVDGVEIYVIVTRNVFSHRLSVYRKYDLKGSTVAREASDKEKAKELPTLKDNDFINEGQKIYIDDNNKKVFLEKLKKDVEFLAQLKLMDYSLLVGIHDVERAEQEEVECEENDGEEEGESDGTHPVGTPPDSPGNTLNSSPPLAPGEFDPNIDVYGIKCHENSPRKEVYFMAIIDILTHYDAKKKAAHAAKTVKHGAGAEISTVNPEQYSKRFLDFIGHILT
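ADP-Glo luminescence end-point after a 60 min room-temperature kinase reaction. PI5P4Kalpha and substrate in HEPES pH 7.4 buffer with EGTA, 0.1% CHAPS and 5% DMSO; ATP at 5 microM final.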
JMJD2A Tudor: blocks the human JMJD2A Tudor domain | AlphaScreen JMJD2A-Tudor / H3K4me3 peptide binding | O75164 | 390,000 compounds, 4.4% hits | AID 504339 | Potency, µM (highest dose often 114 µM), actives largely listed as inhibitors; further: nearly all actives have a fitted effect of over 50% in size
BAZ2B inh: blocks human BAZ2B | Q9UIF8 | AlphaScreen BAZ2B-H3K14Ac peptide displacement | Potency, µM (highest dose often 114 µM), hits mostly inhibitors | 360,000 compounds, 4.4% hits; further: nearly all actives have a fitted effect of over 60% in size
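BAZ2B 50 nM plus b-H3(5-23)K14Ac 50 nM, PBS pH 7.4/0.01% Tween-20, 30 min RT; compound added (max 110 uM), 30 min RT; streptavidin donor/Ni-chelate acceptor beads 10 ug/mL final, 20 min dark; AlphaScreen read.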
L3MBTL1 inh: inhibitors of human L3MBTL1 | Q9Y468 | AlphaScreen L3MBTL1–H3K9me1 peptide binding | Potency, µM (top dose mostly 57.1 µM), hits mostly inhibitors | 230,000 compounds, 0.66% hits | AID 485360; further: nearly all actives have a fitted effect of over 60% in size
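L3MBTL1 50 nM + b-AHA-H3(1-15)K9me1 75 nM, 30 min RT; compound added, 30 min RT; streptavidin donor/Ni-chelate acceptor beads 10 ug/mL each final, 30 min RT dark; AlphaScreen read.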
HP1b chromo inh: HP1-beta chromodomain-methylated histone interaction inhibition; 390,000 compounds, 0.56% hits; AlphaScreen HP1-beta / biotin-H3K9me3 peptide binding; P83916; Potency, µM (highest dose often 114 µM), most hits filed as inhibitors; further: nearly all actives have a fitted effect of over 70% in size
Target sequence (P83916 whole entry, looked up): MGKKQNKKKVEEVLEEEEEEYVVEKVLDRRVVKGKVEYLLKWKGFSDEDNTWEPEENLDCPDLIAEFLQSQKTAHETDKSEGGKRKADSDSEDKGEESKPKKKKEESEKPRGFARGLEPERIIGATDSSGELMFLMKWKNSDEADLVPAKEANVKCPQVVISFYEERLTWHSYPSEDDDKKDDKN
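HP1-beta protein (50 nM final) preincubated 30 min at room temperature with biotinylated H3(1-18)K9me3 peptide (50 nM) in PBS pH 7.4, 0.01% Tween-20, then compound added for 30 min. AlphaScreen streptavidin donor/nickel chelate acceptor beads (10 ug/mL final), 30 min dark, luminescence read.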
12-hLO cuvette: 12-hLO (human) inhibition, 8HQ series round 1; 35 compounds, 60% hits; Potency, µM, usual class: inhibitors; shares compounds with BAZ2B inh; purified 12-hLO, cuvette UV 234 nm product formation; AID 2163;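 active means compounds that slowed 12-hLO product formation enough to yield a measured IC50 potency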
JMJD2E inh-2: blocks human JMJD2E demethylase activity; shares compounds with BAZ2B inh; JMJD2E demethylase, FDH-coupled NADH fluorescence (FDH is formaldehyde dehydrogenase); Potency, µM (doses to about 57 µM), actives largely listed as inhibitors; 130 compounds, 89% hits; AID 493212
ME-1 growth: reduces ME-1 leukemia cell proliferation | shares compounds with BAZ2B inh | ME-1 cell proliferation, ATP luminescence, 48 h | Potency, µM (series often up to 56.1 µM), hits mostly inhibitors | 140 compounds, 20% hits | AID 504370
Hits are given with their value; n = inactive; u = inconclusive; x = no result given; [ ] = another dose, or the depositor's remark. Sampled rows, rich in hits. Any-hit rate of the full collection: about 5.7%. Unless noted, the call rests on the fitted dose curve; in most records, active means well fitted curve in the direction sought with a large enough effect; inconclusive means small, poorly fitted or top-dose-only effect, or another doubt; inactive means no such curve, though single readings can be large; an effect the other way counts as inactive or inconclusive.

SMILES	JMJD2E inh-1	PI5P4K alpha inh	JMJD2A Tudor	BAZ2B inh	L3MBTL1 inh	HP1b chromo inh	ME-1 growth	others
CC1(C)N([O-])C2=C(CCCC2)[N+]1=O	u	n	n	u	u	n	n
CCOc1ccc(Sc2cc(C(=O)NCCc3ccc(OC)c(OC)c3)c3ccccc3n2)cc1	x	x	n	n	x	n	x
Cc1nc2ccc(NC(=S)N3CCOCC3)cc2nc1C	u	n	n	n	n[11.4 µM]	n	n
Cc1nn(C)c2c1c(-c1ccccc1)cc(=O)n2Cc1ccccc1C#N	x	x	n	n	x	n	x
COc1cc(-c2nc(-c3ccccc3)c(-c3cccs3)[nH]2)cc(OC)c1OC	u	x	n	n	x	n	x
COc1ccc(N2CCN(C(CNC(=O)CC(C)C)c3ccc4c(c3)OCO4)CC2)cc1 (centres undefined)	x	x	u	n	x	n	x
O=S(=O)(Nc1ccc(N2CCCCC2)cc1)c1ccc(F)cc1F	n	n	u	u	n	n	x
c1ccc(-c2nnc(-c3ccccn3)nc2NC2CCCCC2)cc1	u	n	3.2µM	1.8µM	x	n	7.1µM
c1ccc(-c2n[nH]c(-c3ccccn3)n2)nc1	n	n	1µM	0.71µM	2µM	n	u
CCc1ccc(C2c3c(oc4ccc(F)cc4c3=O)C(=O)N2c2nc(C)c(C(=O)OC)s2)cc1 (centres undefined)	x	x	n	n	x	n	x
COc1ccc(NC(=O)CN(C)S(=O)(=O)c2ccc3c(c2)CCCN3C(C)=O)cc1Cl	x	x	n	n	x	n	x
Oc1cccc(O)c1O	x	x	x	x	x	x	n
CN(C)c1nc(Nc2ccc(F)cc2)nc(Oc2ccc(F)cc2)n1	x	n	n	n	n	n	x
CC(=O)NC(c1ccco1)c1cc(Cl)c2cccnc2c1O (centres undefined)	x	x	x	32µM	n	x	x	12-hLO cuvette=3µM;JMJD2E inh-2=32µM
CC(=O)NC(c1ccco1)c1cc(Cl)c2ccc(N(C)C)nc2c1O (centres undefined)	x	x	x	50µM	n	x	x	12-hLO cuvette=n;JMJD2E inh-2=20µM
CCC(=O)NC(c1cccs1)c1cc(Br)c2cccnc2c1O (centres undefined)	x	x	x	71µM	n	x	x	12-hLO cuvette=14µM;JMJD2E inh-2=20µM
COc1ccc(C(=O)NCc2cn3ccc(C)cc3n2)cc1	x	x	n	n	x	n	x
O=c1c(-c2cc(O)c(O)c(O)c2)coc2cc(O)c(O)c(O)c12	2.8µM	x	x	x	x	x	n
CCC(=O)NC(c1ccco1)c1cc(Cl)c2cccnc2c1OC (centres undefined)	x	x	n	n	n	n	x	12-hLO cuvette=n;JMJD2E inh-2=32µM
CC(C)NNC(=O)c1ccncc1	n	n	n	n	n	n	n
c1ccc(-c2ccccn2)nc1	u	n	u	79µM	n	n	n
CCOc1ccc(CNC(=O)Cn2nc(C)c3sc4ccccc4c3c2=O)cc1	x	x	u	n	x	n	x
c1ccc(-c2ccc(-c3ccccn3)nn2)nc1	u	x	x	2µM	3.5µM	x	18µM
O=C(NC(=S)NNC(=O)c1ccco1)c1ccccc1	x	n	n	n	x	n	x
N#CC(C#N)=Cc1ccc(OC(=O)c2ccccn2)cc1	18µM	n	7.9µM	8.9µM	25µM	n	u
SMILES	JMJD2E inh-1	PI5P4K alpha inh	JMJD2A Tudor	BAZ2B inh	L3MBTL1 inh	HP1b chromo inh	ME-1 growth	others
O=C(O)C[C@@H]1C(=O)O[C@@H]2C(COC(=O)c3cc(O)c(O)c(O)c3)O[C@@H](OC(=O)c3cc(O)c(O)c(O)c3)[C@@H](OC(=O)c3cc(O)c(O)c4c3[C@H]1[C@H](O)C(=O)O4)[C@H]2OC(=O)c1cc(O)c(O)c(O)c1 (some centres undefined)	0.71µM	x	x	0.71µM	x	x	u
CCC(=O)NC(c1cc(Cl)c2cccnc2c1O)c1cccn1C (centres undefined)	x	x	u	x	x	x	x	12-hLO cuvette=3.8µM;JMJD2E inh-2=n
CCCC(=O)NC(c1cccs1)c1cc([N+](=O)[O-])c2cccnc2c1O (centres undefined)	10µM	u	14µM	7.9µM	u	n	u
CC[C@]12c3[nH]c4cc(-c5ccco5)ccc4c3CCN1C(=O)[C@@H](CC(=O)NCC13CC4CC(CC(C4)C1)C3)C[C@@H]2C(=O)N1CCN(C(=O)C2CC2)CC1	x	n	n	x	n	n	x
CN(C)CCC(=O)N1c2ccccc2Sc2ccc(C(F)(F)F)cc21	x	n	n	n	n	n	x
O=C(O)C1=CC(=C(c2ccc(O)c(C(=O)O)c2)c2ccc(O)c(C(=O)O)c2)C=CC1=O	u	x	x	1.1µM	u	x	n
O=C(O)c1ccc(-c2nc3ccccc3[nH]2)cc1	u	n	n	n	n	n	x
NCC(=O)Nc1ccc(Cl)cc1C(=O)c1ccc[nH]1	u	n	n	u	u	n	4.9µM
Nc1nnc(/C=C/c2ccccc2Cl)s1	u	n	n	n	n	n	x
COc1cccc(NC(=O)c2cc(-c3ccco3)nc3ccccc23)c1	x	n	u	x	x	n	x
CC(C)=CC[C@@H](O)C1=CC(=O)c2c(O)ccc(O)c2C1=O	x	x	x	x	x	x	1.1µM
O=[N+]([O-])c1ccc(O)c(/C=N/NC2=NS(=O)(=O)c3ccccc32)c1	22µM	n	20µM	1.8µM	u	n	u
CCn1c(CCCc2ccc(OC)c(C)c2)n[nH]c1=S	n	n	u	n	n	n	x
COc1ccc(C(C[N+](=O)[O-])c2c(C)cc3ccccn23)cc1 (centres undefined)	u	n	u	u	n	n	x
N#Cc1ccc2c(c1)C[C@]1(CCCCN3C(=O)c4ccccc4C3=O)Oc3c(c(=O)oc4ccccc34)C2O1	x	x	x	n[22.9 µM]	x	x	x
COC(=O)c1ccc(CSc2nnc(NC(=O)C3CC(=O)N(Cc4ccc(C)cc4)C3)s2)cc1 (centres undefined)	n	n	n	n	n	n	x
Cc1ccc(NC(=O)c2ccc3ccccc3n2)cc1S(=O)(=O)N(C)C	n	n	n	n	n	n	x
CC(=O)NC(c1ccco1)c1cc(Br)c2cccnc2c1O (centres undefined)	x	x	x	28µM	u	x	x	12-hLO cuvette=2µM;JMJD2E inh-2=29µM
COc1ccc(C2=NN(C(=O)c3cccc([N+](=O)[O-])c3)C(c3cccc([N+](=O)[O-])c3)C2)cc1 (centres undefined)	n	x	n	n	n	n	x
COc1ccc(/C=C/C(=O)OCC(=O)Nc2cccc(S(=O)(=O)NC3=NCCCCC3)c2)cc1	x	n	n	x	n	n	x
NC(=O)N(CCC(=O)O)c1ccccc1	n	n	n	50µM	n	n	n
CN=c1scc(-c2ccccc2F)n1/N=C/c1ccc(O)c(O)c1O	10µM	-54	32µM	7.9µM	3.5µM	28µM	4.5µM
Nc1cccc(N)c1	x	x	x	x	x	x	n
CC(=O)Nc1cccc(NC(=O)CSc2nn3c(=O)c(C)nnc3s2)c1	n	n	u	n	x	n	x
COc1ccc(S(=O)(=O)N2CCC(C(=O)N[C@H](C(=O)NCc3ccco3)C(C)C)CC2)cc1	x	n	n	n	x	n	x
c1cnc2c(c1)ccc1cccnc12	25µM	n	7.9µM	1.6µM	3.2µM	n	8.9µM
Oc1csc(Cc2nc(-c3ccccc3F)cs2)n1	n	n	n	n	u	n	n
